# Experimental data as given in PubChem BioAssay (NCATS).
# Unmarked numbers belong to inactive results. Calls come from the whole dose curve; as a rule, active = well fitted curve in the direction sought with a large enough effect; inactive = no such curve, though single readings can be large or run the other way.
# Target: Alpha-galactosidase (Coffea arabica) (UniProt Q42656)
# Test: Counterscreen for Glucocerebrosidase Inhibitors: qHTS Assay for Coffee Bean alpha-Galactosidase at pH 5.9 (AID 998);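 note: plate controls were uninhibited enzyme for no effect and no-enzyme basal signal for full effect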
# Conditions: coffee bean alpha-galactosidase enzyme assay; series mostly up to 76.9 µM; activity, negative = inhibition: at the top concentration
# Text: NIH Chemical Genomics Center [NCGC]
# NIH Molecular Libraries Screening Centers Network [MLSCN]
# PI Name: Zheng, Wei [NIH]
# Alpha-galactosidase is a homodimeric glycoprotein that hydrolyzes the terminal alpha-galactosyl moieties from glycolipids and glycoproteins. Deficiency of this enzyme results in Fabry Disease with progressive accumulation of globotriaosylceramide and other glycosphingolipids in vascular endothelial cells that causes renal failure, myocardial infarction and stroke, and premature death in patients. It has reported that the improper folding and trafficking of alpha-galactosidase resulted from the genetic mutations may account for a significant numbers of Fabry patients. […] We optimized this coffee bean alpha-galactosidase assay in 1536-well plate format as a counter-screen assay for identifying the selective small molecule inhibitors of other lysosomal enzymes.
# NCGC Assay Protocol Summary:
# This is a fluorogenic enzyme assay with 4-Methylumbelliferyl alpha-D-galactopyranoside as the substrate and green coffee bean […] (from Sigma-Aldrich) as the enzyme preparation. Upon the hydrolysis of this fluorogenic substrate, the resulting product, […]. 4-Methyllumbelliferone, can be excited at 365 nm and emits at 440 nm which can be detected by a standard fluorescence plate reader. Data were normalized to the controls for basal activity (without enzyme) and 100% activity (with enzyme). In the AC50 values were determined from concentration-response data modeled with the standard Hill equation.
# Assay buffer: 50 mM citric acid, 0.005% Tween-20, pH 5.9. (pH 5.9 is an optimal condition for this enzyme assay.)
# 1536-well assay protocol for the coffee bean alpha-galactosidase:
# (1) Add 2 ul/well of enzyme (2 nM final)
# (2) Add 23 nL compounds in DMSO solution. The final titration was 0.7 nM to 77 uM.
# (3) Add 1 ul of substrate (80 uM final)
# (4) Incubate at room temperature for 20 min.
# (5) Add 2 ul stop solution (1M NaOH and 1M Glycine mixture, pH 10)
# (6) Detect the assay plate in a ViewLux plate reader (PerkinElmer) with Ex=365 nm and Em=440nm.
# Keywords: Alpha-galactosidase, Fabry Disease, pharmacological chaperone, chaperone therapy, high throughput screening, alpha-galactosidase inhibitor, MLSMR, MLSCN, NIH Roadmap, qHTS and NCGC
# Chain of Alpha-galactosidase (Coffea arabica) (Q42656 whole entry, looked up): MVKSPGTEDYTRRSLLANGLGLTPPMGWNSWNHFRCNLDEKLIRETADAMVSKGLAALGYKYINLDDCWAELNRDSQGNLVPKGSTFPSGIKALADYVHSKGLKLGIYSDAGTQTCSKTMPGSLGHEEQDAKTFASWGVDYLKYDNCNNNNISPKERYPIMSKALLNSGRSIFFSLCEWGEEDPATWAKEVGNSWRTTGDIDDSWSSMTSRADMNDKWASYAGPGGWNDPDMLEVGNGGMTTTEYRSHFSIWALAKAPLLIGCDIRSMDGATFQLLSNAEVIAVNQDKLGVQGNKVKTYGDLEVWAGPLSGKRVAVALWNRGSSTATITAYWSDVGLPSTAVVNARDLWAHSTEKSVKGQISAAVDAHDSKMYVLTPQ
row,Compound,"activity, negative = inhibition [%]"
1,C[C@]12CCC(=O)C=C1CC[C@@H]1[C@@H]2CC[C@]2(C)C(=O)CC[C@@H]12,-1.08
2,COc1ccc2cc([C@H](C)C(=O)O)ccc2c1,-2.03
3,CN1C(C(=O)Nc2ccccn2)=C(O)c2ccccc2S1(=O)=O,-3.18
4,O=C1NCC2(CCN(CCc3ccccc3)CC2)O1,-1.9
5,Nc1cc(=O)[nH]c(N)n1,0.237
6,Cc1nc2c([nH]1)c(=O)n(C)c(=O)n2Cc1ccco1,-1.62
7,O=c1c(-c2ccc(O)cc2)coc2cc(O)cc(O)c12,2.13
8,NC(=O)c1cnccn1,-0.719
9,Cc1cnc(NC(=O)C2=C(O)c3ccccc3S(=O)(=O)N2C)s1,-1.8
10,CCN(CC)C(=O)c1ccc(O)c(OC)c1,1.43
11,COc1cc(NS(C)(=O)=O)ccc1Nc1c2ccccc2nc2ccccc12,2.49
12,CCCCCCCCCCCCCCCC(=O)NCCO,-3.45
13,O=C(O)CCCc1ccc(N(CCCl)CCCl)cc1,-0.188
14,CCN(CC)CCNC(=O)c1ccc(N)cc1,2
15,NC(N)=Nc1nc(CSCC/C(N)=N/S(N)(=O)=O)cs1,1
16,COc1ccc2[nH]cc(CCNC(C)=O)c2c1,-1.06
17,CCN(CC)CCOC(=O)c1ccc(N)cc1,0.594
18,Nc1nc2ccc(OC(F)(F)F)cc2s1,0.112
19,NCCc1ccc(O)cc1,3.54
20,C[C@H](CS)C(=O)N1CCC[C@H]1C(=O)O,-2.02

row,Compound,"activity, negative = inhibition [%]"
1,N[C@@H](COP(=O)(O)O)C(=O)O,-0.521
2,O=C(CCCN1CCC2(CC1)C(=O)NCN2c1ccccc1)c1ccc(F)cc1,-2.9
3,CNC[C@H](O)c1cccc(O)c1,2.23
4,CNCCCC12CCC(c3ccccc31)c1ccccc12,-0.193
5,CCO/C([O-])=N/c1c[n+](N2CCOCC2)no1,-1.51
6,CC(=O)N1CCN(c2ccc(OC[C@H]3CO[C@](Cn4ccnc4)(c4ccc(Cl)cc4Cl)O3)cc2)CC1,-7.35
7,O=C(O)CCCCCCCC(=O)O,0.277
8,CC(C)c1cccc(C(C)C)c1O,-1.06
9,FC(F)(F)c1ccccc1-n1ccnc1,-1.38
10,O=c1[nH]cnc2[nH]ncc12,-2.17
11,Clc1cccc(Cl)c1NC1=NCCN1,5.78
12,CCN1CCC[C@H]1CNC(=O)c1cc(S(N)(=O)=O)ccc1OC,1.78
13,CC(C)NNC(=O)c1ccncc1,-2.28
14,CC(C)(C)NC[C@H](O)COc1nsnc1N1CCOCC1,3.55
15,CC(C)Cc1ccc(C(C)C(=O)O)cc1 (stereo not given),3.72
16,O=P1(N(CCCl)CCCl)NCCCO1 (stereo not given),-0.68
17,O=C(O)CN(CCN(CC(=O)O)CC(=O)O)CCN(CC(=O)O)CC(=O)O,-0.432
18,O=c1[nH]oc2c1CCNC2,2.38
19,COc1cc(-c2ccc(=O)[nH]n2)ccc1OC(F)F,2.1
20,Nc1ccc(S(=O)(=O)Nc2ccnn2-c2ccccc2)cc1,0.328
